Laboratory results taken from article PMC5540273 (PLoS ONE, 2017).

How the values were obtained:
Details in all cases: concentration: 1 μM, replicates: in singlicate; n = 1
PRKCH = system: PRKCH
PRKCI = system: PRKCI
PRKCQ = system: PRKCQ
PRKD1 = system: PRKD1
PRKD2 = system: PRKD2
PRKD3 = system: PRKD3
PRKG1 = system: PRKG1
PRKG2 = system: PRKG2
PRKR = system: T1, PRKR
T1 construct: gene EIF2AK2

PRKX = system: PRKX
PRP4 = system: PRP4
PYK2 = system: T2, PYK2
T2 construct: gene PTK2B

QSK = system: QSK
RAF1 = system: RAF1
RET = system: RET
RIOK1 = system: RIOK1
RIOK2 = system: RIOK2
RIOK3 = system: RIOK3
RIPK1 = system: RIPK1
RIPK2 = system: RIPK2
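Note: KINOMEscan kinase panel screen.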

Row | SMILES | %Inh (PRKCH) [%] | %Inh (PRKCI) [%] | %Inh (PRKCQ) [%] | %Inh (PRKD1) [%] | %Inh (PRKD2) [%] | %Inh (PRKD3) [%] | %Inh (PRKG1) [%] | %Inh (PRKG2) [%] | %Inh (PRKR) [%] | %Inh (PRKX) [%] | %Inh (PRP4) [%] | %Inh (PYK2) [%] | %Inh (QSK) [%] | %Inh (RAF1) [%] | %Inh (RET) [%] | %Inh (RIOK1) [%] | %Inh (RIOK2) [%] | %Inh (RIOK3) [%] | %Inh (RIPK1) [%] | %Inh (RIPK2) [%]
1 | COc1nccc(-c2c(-c3ccc(F)cc3)ncn2CCCN2CCOCC2)n1 [SB-282852] | 0 | 23 | 0 | 21 | 6 | 0 | 10 | 24 | 10 | 0 | 24 | 0 | 0 | 11 | 0 | 46 | 0 | 10 | 0 | 0
2 | COc1cccc(CNC(=O)NC2CCN(c3ccnc(Nc4ccc(F)cc4)n3)C2)c1 (centres unmarked) [GSK1379723] | 2 | 10 | 0 | 0 | 0 | 14 | 0 | 0 | 0 | 6 | 7 | 3 | 2 | 12 | 8 | 30 | 0 | 0 | 0 | 7
3 | Fc1ccc(-c2nc[nH]c2-c2ccncc2)cc1 [SB-217360] | 0 | 0 | 0 | 0 | 0 | 0 | 18 | 0 | 0 | 0 | 0 | 0 | 17 | 18 | 0 | 0 | 0 | 0 | 0 | 66
4 | FC(F)(F)c1ccccc1-c1cc(-c2c[nH]nc2-c2ccccn2)ccn1 [GW679396] | 11 | 32 | 0 | 12 | 5 | 100 | 18 | 0 | 0 | 0 | 5 | 24 | 0 | 0 | 11 | 13 | 0 | 10 | 12 | 20
5 | Cc1c(Cn2c(C)c(C)n3c(=O)cc(N4CCOCC4)nc23)cccc1C(F)(F)F [GSK2328680] | 23 | 0 | 8 | 0 | 18 | 8 | 5 | 91.2 | 0 | 0 | 23 | 10 | 6 | 13 | 4 | 11 | 11 | 0 | 17 | 11
6 | Cc1ccc(NC(=O)Nc2ccc(Cl)cc2)cc1-c1ccc(C(=O)Nc2ccncc2)cc1 [GSK1398472] | 27 | 27 | 10 | 0 | 0 | 35 | 8 | 0 | 1 | 24 | 21 | 15 | 1 | 87 | 6 | 31 | 0 | 31 | 0 | 12
7 | CSc1ccc(-c2nc3n(c2-c2ccncc2)CCC3)cc1 [SKF-105561] | 0 | 37 | 0 | 27 | 4 | 0 | 0 | 0 | 0 | 0 | 1 | 0 | 31 | 0 | 0 | 0 | 0 | 5 | 0 | 74
8 | CC(=O)c1c(C)c2cnc(Nc3ccn(C)n3)nc2n(C2CCCC2)c1=O | 0 | 0 | 0 | 0 | 0 | 0 | 0 | 0 | 0 | 0 | 0 | 0 | 0 | 0 | 5 | 0 | 24 | 0 | 2 | 0
9 | Cc1ccc(NC(=O)Nc2ccccc2)cc1-c1ccc(C(=O)Nc2ccncc2)cc1 [GSK1398471] | 11 | 22 | 8 | 20 | 15 | 3 | 0 | 0 | 0 | 14 | 0 | 17 | 13 | 73 | 13 | 35 | 0 | 17 | 0 | 12
10 | CC(=O)c1cccc(NC(=O)NC2CCN(c3ccnc(Nc4ccc(F)cc4)n3)C2)c1 (centres unmarked) [GSK1379710] | 0 | 11 | 27 | 0 | 10 | 9 | 0 | 31 | 13 | 32 | 55 | 26 | 4 | 13 | 0 | 31 | 0 | 33 | 29 | 24
